Measured values published in the supplement of paper PMC10849652.
The full data set covers some 8,800 targets. This sample favours those with a hit. About 0.5% of all pairs of compound and target were hits.

Assays:
Assay in all cases: log2 fold change, soluble protein after heating vs DMSO (PISA); higher = thermal stabilisation; K562 lysate, 10 uM; active = over 0.2 and 3.5 SD of the protein, either way, in both replicates (recomputed)
lapatinib = compound: CS(=O)(=O)CCNCc1ccc(-c2ccc3ncnc(Nc4ccc(OCc5cccc(F)c5)c(Cl)c4)c3c2)o1 [lapatinib]
How it was run: (§1)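 A 30 min treatment with 10 μM compound was applied to crude K562 extract at 1 mg/mL protein in PBS pH 7.4 with 1 mM MgCl2. Heating for 3 min spanned 48°C-58°C, after which aliquots were pooled, adjusted to 0.5% NP-40 at 4°C and spun at 21,000xg for 90 min. TMTpro 16plex LC-MS/MS of the supernatant, with channel sums equalised, gave values recorded as log-two fold change in thermal stability against solvent controls, from duplicates.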

pictilisib = compound: CS(=O)(=O)N1CCN(Cc2cc3nc(-c4cccc5[nH]ncc45)nc(N4CCOCC4)c3s2)CC1 [pictilisib]
How it was run: as §1

crizotinib = compound: C[C@@H](Oc1cc(-c2cnn(C3CCNCC3)c2)cnc1N)c1c(Cl)ccc(F)c1Cl [crizotinib]
How it was run: as §1

[1] = compound: C[C@H](C1=CC=C(C=C1)C(=O)NC2=C3C=CNC3=NC=C2)N
How it was run: as §1

duvelisib = compound: C[C@H](Nc1ncnc2nc[nH]c12)c1cc2cccc(Cl)c2c(=O)n1-c1ccccc1 [duvelisib]
How it was run: as §1

gandotinib = compound: Cc1cc(Nc2cc(CN3CCOCC3)c3nc(C)c(Cc4ccc(Cl)cc4F)n3n2)n[nH]1 [gandotinib]
How it was run: as §1

tozasertib = compound: Cc1cc(Nc2cc(N3CCN(C)CC3)nc(Sc3ccc(NC(=O)C4CC4)cc3)n2)n[nH]1 [tozasertib]
How it was run: as §1

doramapimod = compound: Cc1ccc(-n2nc(C(C)(C)C)cc2NC(=O)Nc2ccc(OCCN3CCOCC3)c3ccccc23)cc1 [doramapimod]
How it was run: as §1

bafetinib = compound: Cc1ccc(NC(=O)c2ccc(CN3CC[C@H](N(C)C)C3)c(C(F)(F)F)c2)cc1Nc1nccc(-c2cncnc2)n1 [bafetinib]
How it was run: as §1

[2] = compound: Cc1cccc(CC(=O)N2CCc3c2ccc(-c2cn(C)c4ncnc(N)c24)c3F)n1
How it was run: as §1

nilotinib = compound: Cc1cn(-c2cc(NC(=O)c3ccc(C)c(Nc4nccc(-c5cccnc5)n4)c3)cc(C(F)(F)F)c2)cn1 [nilotinib]
How it was run: as §1

[3] = compound: Cc1nc(Nc2n[nH]c3c2CN(C(=O)N[C@H](CN(C)C)c2ccccc2)C3(C)C)c2sccc2n1
How it was run: as §1

dasatinib = compound: Cc1nc(Nc2ncc(C(=O)Nc3c(C)cccc3Cl)s2)cc(N2CCN(CCO)CC2)n1 [dasatinib]
How it was run: as §1

[4] = compound: Cc1ncc(-c2ccnc(Nc3ccc(S(C)(=O)=O)cc3)n2)n1C(C)C
How it was run: as §1

[5] = compound: Cn1cc(-c2ccc3c(c2)CCN3C(=O)Cc2cccc(C(F)(F)F)c2)c2c(N)ncnc21
How it was run: as §1

quisinostat = compound: Cn1cc(CNCC2CCN(c3ncc(C(=O)NO)cn3)CC2)c2ccccc21 [quisinostat]
How it was run: as §1

tipifarnib = compound: Cn1cncc1[C@@](N)(c1ccc(Cl)cc1)c1ccc2c(c1)c(-c1cccc(Cl)c1)cc(=O)n2C [tipifarnib]
How it was run: as §1

[6] = compound: NC(=O)Nc1cc(-c2cccc(F)c2)sc1C(=O)N[C@H]1CCCNC1
How it was run: as §1

[7] = compound: NC(=O)c1cnc(N[C@@H]2CCCC[C@@H]2N)nc1Nc1cccc(-n2nccn2)c1
How it was run: as §1

[8] = compound: NC1(c2ccc(-c3nc4ccn5c(=O)[nH]nc5c4cc3-c3ccccc3)cc2)CCC1
How it was run: as §1

Measured: log2 fold change

RASA2 (UniProt Q15283)
UniProt Q15283, sequence (Q15283 whole entry, looked up): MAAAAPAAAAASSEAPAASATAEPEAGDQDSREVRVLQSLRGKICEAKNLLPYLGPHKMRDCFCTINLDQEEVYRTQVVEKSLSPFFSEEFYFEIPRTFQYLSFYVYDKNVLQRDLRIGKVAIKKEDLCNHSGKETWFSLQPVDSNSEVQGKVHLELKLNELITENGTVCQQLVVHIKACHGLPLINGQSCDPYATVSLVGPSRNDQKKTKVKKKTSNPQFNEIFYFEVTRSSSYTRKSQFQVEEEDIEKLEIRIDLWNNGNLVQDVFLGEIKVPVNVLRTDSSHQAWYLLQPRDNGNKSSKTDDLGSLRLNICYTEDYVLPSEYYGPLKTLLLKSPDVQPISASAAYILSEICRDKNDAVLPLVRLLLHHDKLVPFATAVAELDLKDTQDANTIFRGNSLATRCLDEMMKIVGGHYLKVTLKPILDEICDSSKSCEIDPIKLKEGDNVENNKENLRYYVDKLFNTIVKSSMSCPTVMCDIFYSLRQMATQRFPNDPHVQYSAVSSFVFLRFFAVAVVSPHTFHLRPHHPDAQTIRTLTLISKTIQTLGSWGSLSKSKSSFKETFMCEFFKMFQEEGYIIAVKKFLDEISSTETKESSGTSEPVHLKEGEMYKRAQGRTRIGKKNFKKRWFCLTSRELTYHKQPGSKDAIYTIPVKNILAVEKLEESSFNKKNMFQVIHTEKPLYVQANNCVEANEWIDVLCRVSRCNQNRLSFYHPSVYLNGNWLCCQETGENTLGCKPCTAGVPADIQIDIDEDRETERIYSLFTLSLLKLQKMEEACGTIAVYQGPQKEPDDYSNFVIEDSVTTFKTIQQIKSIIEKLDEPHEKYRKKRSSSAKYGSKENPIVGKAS
inactive: lapatinib 0.026 | pictilisib -0.089 | crizotinib -0.014 | [1] -0.007 | duvelisib -0.045 | gandotinib -0.087 | tozasertib 0.013 | doramapimod 0.072 | bafetinib -0.078 | [2] 0.096 | nilotinib -0.049 | [3] -0.037 | dasatinib -0.015 | [4] 0.063 | [5] 0 | quisinostat -0.071 | tipifarnib 0.018 | [6] -0.011 | [7] 0.042 | [8] -0.031

RABGGTB (UniProt P53611)
UniProt P53611, sequence (P53611 whole entry, looked up): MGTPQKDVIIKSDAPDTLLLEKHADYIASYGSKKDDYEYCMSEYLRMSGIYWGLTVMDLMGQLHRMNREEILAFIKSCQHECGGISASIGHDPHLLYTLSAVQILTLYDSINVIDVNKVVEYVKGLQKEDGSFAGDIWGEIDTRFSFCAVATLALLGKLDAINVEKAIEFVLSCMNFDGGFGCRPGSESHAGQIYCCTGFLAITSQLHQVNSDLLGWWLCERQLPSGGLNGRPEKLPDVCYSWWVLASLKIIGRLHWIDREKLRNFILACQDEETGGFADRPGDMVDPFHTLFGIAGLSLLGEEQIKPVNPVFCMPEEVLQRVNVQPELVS
inactive: lapatinib -0.02 | pictilisib 0.006 | crizotinib -0.031 | [1] 0.135 | duvelisib 0.043 | gandotinib -0.051 | tozasertib -0.023 | doramapimod 0.016 | bafetinib -0.087 | [2] 0.028 | nilotinib 0.005 | [3] 0.003 | dasatinib 0.017 | [4] 0.006 | [5] -0.009 | quisinostat -0.02 | tipifarnib -0.013 | [6] 0.033 | [7] -0.016 | [8] 0.031

SCD (UniProt O00767)
UniProt O00767, sequence (O00767 whole entry, looked up): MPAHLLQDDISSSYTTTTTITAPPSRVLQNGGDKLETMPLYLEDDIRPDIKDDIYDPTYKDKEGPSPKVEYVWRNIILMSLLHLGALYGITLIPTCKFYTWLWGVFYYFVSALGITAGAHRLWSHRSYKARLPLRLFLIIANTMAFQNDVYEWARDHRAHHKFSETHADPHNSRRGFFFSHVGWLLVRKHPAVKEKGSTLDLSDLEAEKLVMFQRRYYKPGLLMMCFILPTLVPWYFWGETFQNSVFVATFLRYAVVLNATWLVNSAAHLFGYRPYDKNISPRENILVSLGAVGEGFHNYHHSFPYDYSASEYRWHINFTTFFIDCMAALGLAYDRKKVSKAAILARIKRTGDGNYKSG
inactive: lapatinib 0.059 | pictilisib 0 | crizotinib -0.08 | duvelisib 0.067 | gandotinib 0.155 | tozasertib 0.065 | doramapimod 0.077 | bafetinib -0.053 | [2] 0.273 | nilotinib -0.007 | [3] -0.017 | dasatinib 0.01 | [4] -0.01 | [5] 0.007 | quisinostat -0.144 | tipifarnib -0.077 | [6] -0.023 | [7] -0.183 | [8] 0.03
active: [1] -0.443

RPL28 (UniProt P46779)
inactive: lapatinib 0.01 | pictilisib 0.047 | crizotinib 0.043 | [1] 0.234 | duvelisib 0.018 | gandotinib -0.098 | tozasertib -0.018 | doramapimod -0.046 | bafetinib 0.056 | [2] -0.059 | nilotinib -0.018 | [3] -0.011 | dasatinib 0.009 | [4] -0.015 | [5] -0.005 | quisinostat 0.08 | tipifarnib 0.002 | [6] -0.028 | [7] -0.011 | [8] -0.023

RANBP2 (UniProt P49792)
inactive: lapatinib 0.002 | pictilisib -0.001 | crizotinib -0.01 | [1] -0.009 | duvelisib -0.014 | gandotinib -0.069 | tozasertib 0.001 | doramapimod -0.002 | bafetinib -0.02 | [2] 0.06 | nilotinib -0.018 | [3] 0.001 | dasatinib -0.059 | [4] 0.006 | [5] 0.021 | quisinostat -0.05 | tipifarnib -0.055 | [6] 0.046 | [7] 0.007 | [8] -0.003

REXO4 (UniProt Q9GZR2)
active: [1] 0.349
inactive: lapatinib 0 | pictilisib -0.128 | crizotinib 0.017 | duvelisib -0.003 | gandotinib -0.169 | tozasertib -0.017 | doramapimod -0.056 | bafetinib -0.06 | [2] -0.139 | nilotinib -0.001 | [3] -0.009 | dasatinib -0.008 | [4] 0.021 | [5] 0.008 | quisinostat 0.013 | tipifarnib 0.015 | [6] 0.03 | [7] -0.045 | [8] 0.034

RAI14 isoform 2 (UniProt Q9P0K7)
UniProt Q9P0K7, sequence (Q9P0K7 whole entry, looked up): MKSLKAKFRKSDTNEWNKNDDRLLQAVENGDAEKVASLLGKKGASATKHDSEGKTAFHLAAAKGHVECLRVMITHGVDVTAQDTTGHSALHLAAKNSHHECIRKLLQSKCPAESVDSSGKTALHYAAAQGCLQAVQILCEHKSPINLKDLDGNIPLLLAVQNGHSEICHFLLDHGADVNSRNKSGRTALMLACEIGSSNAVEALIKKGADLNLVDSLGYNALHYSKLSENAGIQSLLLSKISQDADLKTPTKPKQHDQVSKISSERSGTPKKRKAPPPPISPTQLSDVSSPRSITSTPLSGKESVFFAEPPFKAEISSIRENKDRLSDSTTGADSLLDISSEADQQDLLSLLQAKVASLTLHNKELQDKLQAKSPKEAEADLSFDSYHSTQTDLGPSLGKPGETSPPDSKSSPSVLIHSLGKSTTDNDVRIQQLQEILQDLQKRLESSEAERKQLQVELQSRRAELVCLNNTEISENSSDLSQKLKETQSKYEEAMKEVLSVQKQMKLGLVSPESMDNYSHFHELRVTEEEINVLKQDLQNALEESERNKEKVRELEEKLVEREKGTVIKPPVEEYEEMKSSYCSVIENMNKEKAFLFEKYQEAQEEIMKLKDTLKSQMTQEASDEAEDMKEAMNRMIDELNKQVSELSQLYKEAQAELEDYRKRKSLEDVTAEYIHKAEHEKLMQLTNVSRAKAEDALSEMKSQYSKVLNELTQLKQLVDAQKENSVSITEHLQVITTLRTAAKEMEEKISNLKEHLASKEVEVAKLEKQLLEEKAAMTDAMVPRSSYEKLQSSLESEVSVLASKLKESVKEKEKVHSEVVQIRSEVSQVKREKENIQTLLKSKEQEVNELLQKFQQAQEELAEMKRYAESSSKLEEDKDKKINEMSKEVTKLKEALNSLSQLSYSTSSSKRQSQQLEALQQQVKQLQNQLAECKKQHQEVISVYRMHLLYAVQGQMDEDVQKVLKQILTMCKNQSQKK
inactive: lapatinib -0.026 | pictilisib -0.007 | crizotinib -0.014 | [1] 0 | duvelisib -0.025 | gandotinib -0.051 | tozasertib 0.009 | doramapimod 0 | bafetinib -0.029 | [2] 0.002 | nilotinib -0.004 | [3] -0.006 | dasatinib -0.003 | [4] -0.05 | [5] 0.013 | quisinostat -0.023 | tipifarnib -0.036 | [6] -0.02 | [7] 0.012 | [8] -0.013

RNF181 (UniProt Q9P0P0)
UniProt Q9P0P0, sequence (Q9P0P0 whole entry, looked up): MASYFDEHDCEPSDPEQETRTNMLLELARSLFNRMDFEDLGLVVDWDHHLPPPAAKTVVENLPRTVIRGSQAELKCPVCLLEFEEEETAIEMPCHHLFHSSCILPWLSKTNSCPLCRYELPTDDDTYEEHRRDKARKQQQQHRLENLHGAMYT
inactive: lapatinib 0.079 | pictilisib -0.069 | crizotinib 0.049 | [1] 0.057 | duvelisib 0.028 | gandotinib -0.042 | tozasertib 0.054 | doramapimod 0.057 | bafetinib -0.03 | [2] 0.01 | nilotinib 0.023 | [3] 0.027 | dasatinib 0.013 | [4] 0.007 | [5] -0.004 | quisinostat -0.027 | tipifarnib -0.03 | [6] 0.006 | [7] -0.01 | [8] -0.023

RAB27A (UniProt P51159)
active: [1] 0.563
inactive: lapatinib 0.013 | pictilisib -0.008 | crizotinib 0.026 | duvelisib -0.009 | gandotinib -0.081 | tozasertib 0.024 | doramapimod -0.034 | bafetinib 0.038 | [2] -0.054 | nilotinib -0.018 | [3] 0.02 | dasatinib 0.022 | [4] -0.059 | [5] 0.003 | quisinostat 0.037 | tipifarnib 0.038 | [6] -0.024 | [7] 0.014 | [8] 0.021

RNF213, A0A0A0MTC1
inactive: lapatinib -0.012 | pictilisib -0.014 | crizotinib -0.064 | [1] -0.043 | duvelisib 0.008 | gandotinib -0.123 | tozasertib 0.043 | doramapimod 0.033 | bafetinib -0.066 | [2] 0.052 | nilotinib 0.015 | [3] -0.016 | dasatinib -0.027 | [4] -0.019 | [5] 0.035 | quisinostat -0.033 | tipifarnib 0.001 | [6] 0.071 | [7] 0.015 | [8] -0.016

RIC1 (UniProt Q4ADV7)
UniProt Q4ADV7, sequence (Q4ADV7 whole entry, looked up): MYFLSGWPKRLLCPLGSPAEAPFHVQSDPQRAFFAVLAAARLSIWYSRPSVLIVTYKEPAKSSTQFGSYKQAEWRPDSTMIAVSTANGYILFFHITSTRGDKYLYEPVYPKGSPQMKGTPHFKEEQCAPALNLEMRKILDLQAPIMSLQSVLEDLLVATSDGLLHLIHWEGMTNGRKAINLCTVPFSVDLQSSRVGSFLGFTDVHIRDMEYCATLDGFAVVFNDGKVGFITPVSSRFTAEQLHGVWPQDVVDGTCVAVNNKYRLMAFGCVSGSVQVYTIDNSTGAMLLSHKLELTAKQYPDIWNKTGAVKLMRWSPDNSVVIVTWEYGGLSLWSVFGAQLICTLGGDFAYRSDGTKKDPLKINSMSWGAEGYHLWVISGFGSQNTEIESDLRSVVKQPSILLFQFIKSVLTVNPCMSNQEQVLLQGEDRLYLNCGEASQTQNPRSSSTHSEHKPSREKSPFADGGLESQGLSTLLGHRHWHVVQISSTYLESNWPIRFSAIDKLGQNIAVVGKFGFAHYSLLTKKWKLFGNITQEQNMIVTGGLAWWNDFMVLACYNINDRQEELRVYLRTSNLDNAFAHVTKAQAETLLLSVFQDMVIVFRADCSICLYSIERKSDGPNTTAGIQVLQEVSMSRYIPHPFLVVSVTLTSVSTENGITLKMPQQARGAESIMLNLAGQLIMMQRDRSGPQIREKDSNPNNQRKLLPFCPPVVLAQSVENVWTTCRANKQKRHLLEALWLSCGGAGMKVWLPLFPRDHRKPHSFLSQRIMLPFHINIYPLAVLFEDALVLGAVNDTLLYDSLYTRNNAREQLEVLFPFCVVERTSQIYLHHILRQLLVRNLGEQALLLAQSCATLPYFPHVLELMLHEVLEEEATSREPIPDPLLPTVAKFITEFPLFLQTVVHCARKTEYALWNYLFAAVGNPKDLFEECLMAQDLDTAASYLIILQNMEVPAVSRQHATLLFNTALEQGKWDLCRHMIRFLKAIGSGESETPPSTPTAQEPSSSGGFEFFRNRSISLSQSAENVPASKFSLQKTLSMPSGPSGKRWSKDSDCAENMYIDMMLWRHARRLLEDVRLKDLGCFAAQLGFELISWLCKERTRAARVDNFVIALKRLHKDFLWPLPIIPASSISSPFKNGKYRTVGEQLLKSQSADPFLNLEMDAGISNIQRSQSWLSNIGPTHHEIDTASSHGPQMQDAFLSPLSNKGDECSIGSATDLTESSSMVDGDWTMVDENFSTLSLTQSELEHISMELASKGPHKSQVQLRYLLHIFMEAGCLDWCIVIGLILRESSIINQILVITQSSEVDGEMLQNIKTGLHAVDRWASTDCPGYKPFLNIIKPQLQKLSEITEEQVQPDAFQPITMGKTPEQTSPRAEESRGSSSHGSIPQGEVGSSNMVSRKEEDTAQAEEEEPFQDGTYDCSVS
inactive: lapatinib 0.016 | pictilisib -0.02 | crizotinib -0.06 | [1] -0.032 | duvelisib -0.048 | gandotinib -0.092 | tozasertib 0.01 | doramapimod 0.026 | [2] 0.108 | nilotinib -0.069 | [3] 0.033 | dasatinib 0.001 | [4] 0.086 | [5] 0.008 | quisinostat -0.169 | tipifarnib 0.085 | [6] 0.097 | [7] -0.085 | [8] 0.002
active: bafetinib 0.3

RDH14 (UniProt Q9HBH5)
UniProt Q9HBH5, sequence (Q9HBH5 whole entry, looked up): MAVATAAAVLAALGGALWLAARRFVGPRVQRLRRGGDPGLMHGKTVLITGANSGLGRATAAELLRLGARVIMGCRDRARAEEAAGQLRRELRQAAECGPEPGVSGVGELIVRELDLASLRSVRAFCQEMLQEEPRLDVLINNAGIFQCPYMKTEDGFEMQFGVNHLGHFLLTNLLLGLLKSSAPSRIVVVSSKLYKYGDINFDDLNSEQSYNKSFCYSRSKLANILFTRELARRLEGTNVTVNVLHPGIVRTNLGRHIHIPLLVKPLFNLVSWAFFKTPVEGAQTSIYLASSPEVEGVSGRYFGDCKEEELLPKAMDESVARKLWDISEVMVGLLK
inactive: lapatinib 0.082 | pictilisib -0.028 | crizotinib 0.009 | [1] -0.191 | duvelisib 0.002 | gandotinib 0.176 | tozasertib 0.043 | doramapimod 0 | bafetinib -0.005 | [2] 0.198 | nilotinib 0.008 | [3] -0.006 | dasatinib 0.023 | [4] 0.004 | [5] 0.009 | quisinostat -0.016 | tipifarnib 0.065 | [6] -0.011 | [7] -0.077 | [8] 0.048

RPL36AL (UniProt Q969Q0)
active: quisinostat 0.329
inactive: lapatinib 0.05 | pictilisib 0.031 | crizotinib 0.216 | [1] 0.01 | duvelisib -0.033 | gandotinib -0.038 | tozasertib 0.047 | doramapimod -0.131 | bafetinib 0.137 | [2] 0.003 | nilotinib 0.034 | [3] 0.038 | dasatinib 0.094 | [4] 0.055 | [5] 0.04 | tipifarnib 0.058 | [6] 0.01 | [7] -0.026 | [8] -0.009

RRAGA (UniProt Q7L523)
UniProt Q7L523, sequence (Q7L523 whole entry, looked up): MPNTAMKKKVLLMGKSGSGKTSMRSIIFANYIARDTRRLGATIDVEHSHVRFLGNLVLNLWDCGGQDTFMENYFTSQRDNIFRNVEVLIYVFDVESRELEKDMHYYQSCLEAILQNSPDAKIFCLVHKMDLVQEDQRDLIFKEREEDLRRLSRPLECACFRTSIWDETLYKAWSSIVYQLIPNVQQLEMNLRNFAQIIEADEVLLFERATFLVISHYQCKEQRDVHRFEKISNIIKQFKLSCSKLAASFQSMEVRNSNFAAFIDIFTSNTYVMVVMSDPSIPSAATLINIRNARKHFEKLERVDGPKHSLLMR
inactive: lapatinib 0 | pictilisib -0.06 | crizotinib -0.084 | [1] 0.075 | duvelisib 0.063 | gandotinib -0.035 | tozasertib -0.033 | doramapimod -0.058 | bafetinib -0.018 | [2] -0.02 | nilotinib -0.144 | [3] 0.032 | dasatinib -0.025 | [4] -0.065 | [5] 0.024 | quisinostat -0.045 | tipifarnib 0.109 | [6] 0.082 | [7] 0.033 | [8] -0.04

RDX (UniProt P35241)
inactive: lapatinib -0.018 | pictilisib 0.02 | crizotinib 0.063 | duvelisib 0.005 | gandotinib -0.093 | tozasertib -0.005 | doramapimod -0.045 | bafetinib 0.077 | [2] -0.136 | nilotinib -0.003 | [3] -0.006 | dasatinib 0.037 | [4] 0.048 | [5] -0.008 | quisinostat 0.047 | tipifarnib 0.013 | [6] -0.007 | [7] 0.002 | [8] 0.006
active: [1] 0.546

SCO2 (UniProt O43819)
UniProt O43819, sequence (O43819 whole entry, looked up): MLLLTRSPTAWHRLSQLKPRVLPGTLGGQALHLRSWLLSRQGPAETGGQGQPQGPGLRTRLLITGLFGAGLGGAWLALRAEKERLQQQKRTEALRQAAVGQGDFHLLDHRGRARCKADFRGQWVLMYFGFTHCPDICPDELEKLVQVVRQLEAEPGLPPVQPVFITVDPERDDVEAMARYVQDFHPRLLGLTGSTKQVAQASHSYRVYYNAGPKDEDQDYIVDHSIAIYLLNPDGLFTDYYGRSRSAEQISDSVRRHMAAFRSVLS
inactive: lapatinib 0.118 | pictilisib -0.057 | crizotinib 0.026 | [1] -0.163 | duvelisib 0.092 | gandotinib 0.048 | tozasertib -0.007 | doramapimod 0.002 | bafetinib 0.029 | [2] 0.101 | nilotinib 0.15 | [3] -0.283 | dasatinib -0.05 | [4] -0.337 | [5] 0.106 | quisinostat 0.007 | tipifarnib -0.062 | [6] -0.005 | [7] 0.05 | [8] -0.1
